Among the data in PubChem BioAssay AID624330 (Southern Research Specialized Biocontainment Screening …, 2012) are inhibition values, retold here.

In all, about 340,000 compounds went through this assay and about 2,100 (0.62%) were called active. Only a sample is shown. Measured potencies and affinities stand elsewhere. A number with no mark means an inactive call.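 Rule for the calls: active = first-screen hits whose inhibition reached a set limit at any dose in the follow-up dose series; inconclusive = inhibition above the set first-screen limit but never retested; inactive = the rest.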

The assay deals with Rac GTPase-activating protein 1 (Homo sapiens) (UniProt Q9H0H5). The assay is described as follows: blockers of MgcRacGAP-driven Rac1 GTP hydrolysis – biochemical, ADP Hunter fluorescence, primary and confirmatory, confirmation (AID 624330).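 Note: fluorescence reports GDP produced by GAP-driven GTP hydrolysis.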 Particulars: MgcRacGAP-stimulated Rac1 GTP hydrolysis, at 30 µM, stronger effect = higher value, GST-tagged Rac1 F28L mutant substrate.
Sequence of Rac GTPase-activating protein 1 (Homo sapiens) (Q9H0H5 whole entry, looked up): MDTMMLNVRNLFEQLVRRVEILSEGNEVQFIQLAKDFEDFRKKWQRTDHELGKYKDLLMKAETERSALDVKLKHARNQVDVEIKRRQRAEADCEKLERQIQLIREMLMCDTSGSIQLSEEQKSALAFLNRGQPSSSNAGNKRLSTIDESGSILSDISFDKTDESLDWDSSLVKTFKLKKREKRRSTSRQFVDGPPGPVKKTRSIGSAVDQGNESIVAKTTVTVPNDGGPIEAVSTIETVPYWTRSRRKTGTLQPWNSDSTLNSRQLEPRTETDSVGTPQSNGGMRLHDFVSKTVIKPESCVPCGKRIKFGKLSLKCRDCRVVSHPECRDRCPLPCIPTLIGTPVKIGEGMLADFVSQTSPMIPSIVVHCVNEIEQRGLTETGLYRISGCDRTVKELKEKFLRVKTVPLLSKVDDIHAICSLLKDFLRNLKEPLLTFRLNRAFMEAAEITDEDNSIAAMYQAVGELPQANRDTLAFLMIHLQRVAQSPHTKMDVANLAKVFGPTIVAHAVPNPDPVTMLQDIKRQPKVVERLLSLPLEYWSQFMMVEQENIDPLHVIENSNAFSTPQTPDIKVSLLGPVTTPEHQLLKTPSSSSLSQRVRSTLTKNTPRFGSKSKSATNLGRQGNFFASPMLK
On to `O=C(Nc1ccc(F)cc1)c1cncs1`, for which the inhibition (usually the relative decrease from the control value, in per cent) was 9.26%.

On to `CC[n+]1c(/C=C2\C=C(C)CC(C)(C)C2)sc2ccccc21`, for which the inhibition was 31.8%. As to `C=CC[n+]1ccc(/C=C2\C=Cc3cc(C)ccc3N2CC)c2ccccc21`, the inhibition was 17%. Turning to `CCc1cc2c(SCC(=O)NC3CCCC3)ncnc2s1`, the inhibition is 6.67%.

`COc1cccc(NC(=O)[C@@H]2CCC(=O)N2C2OC(=O)c3ccccc32)c1` (stereo partly drawn): the inhibition was -0.84%. `CC(=O)Nc1ccc(NC(=O)Cn2cnc(S(=O)(=O)N3CCOCC3)c2)cc1`: the inhibition was -16.8%. Next, `Cc1ccc(CSCC(=O)NCCc2ccccc2)cc1`: -4.12%; `Cc1ccc(CSCCNC(=O)CSCc2ccc([N+](=O)[O-])cc2)cc1`: 6.03%; `Cc1ccc(CCNC(=O)CSCc2ccc(F)cc2)cc1`: 8.48%.

Turning to `Cc1ccc(CNC(=O)CSCc2ccccc2)cc1`, the inhibition is 10.2%. As to `CC1=C(C#N)C(c2ccc(O)cc2)C(C#N)=C(C)N1`, the inhibition was 11.8%. In the case of `CCOc1ccc(NC(=O)CN2CCN(CC(=O)Nc3ccc(C(=O)OC)cc3)CC2)cc1`, the inhibition is 6.74%.

Take `C/C(=N\NC(=O)Cn1nc(C)c([N+](=O)[O-])c1C)c1ccc(Cl)s1`: the inhibition was 5.29%.

With `COC(=O)c1scc2c(=O)cc(C(F)(F)F)[nH]c12`, the inhibition was 6.18%. For `Cc1cc(OCC(=O)N(C(C)C)C(C)C)cc(C)c1Br`, the inhibition is 7.37%. The figure for `COc1ccc(/C=N/N2CCOCC2)cc1O` is 6.98%. Regarding `COc1ccc(/C=N/N2CCN(C)CC2)cc1OC`, the inhibition was 4.11%. Next, `COc1ccc(/C=N/N2CCN(c3ccccc3OC)CC2)cc1Br`: 5.46%; `COc1ccc(/C=N/N2CCN(c3ccccc3OC)CC2)cc1OC`: 1.46%; `COc1ccccc1N1CCN(/N=C(\C)c2ccc(O)cc2)CC1`: 8.49%. Regarding `COc1ccccc1N1CCN(/N=C(\C)c2ccccc2O)CC1`, the inhibition is 9.26%. Next, `COc1cc(/C=N/N2CCN(Cc3ccc(C)cc3)CC2)cc(OC)c1O`: 25.8%. As for `CC(=O)Oc1ccc(/C(C)=N/N2CCN(Cc3ccc(C)cc3)CC2)cc1`, the inhibition is -1.21%. As for `COc1ccc(-c2cc([C@H]3[C@H]4C=CC[C@@H](C)[C@@H]4C(=O)N3Cc3ccccc3)ccc2F)cc1`, the inhibition was 4.49%. The figure for `CCC(C)N(C(=O)COC(=O)c1ccc(=O)n(Cc2ccccc2)n1)C1CCS(=O)(=O)C1` (stereo not drawn) is 2.85%.

As to `CSc1nc(C(=O)N2CCc3c([nH]c4ccccc34)C2c2ccccn2)cs1` (stereo not drawn), the inhibition is 3.69%. For `CCCCNC(=O)Cn1c(=O)c2c(ncn2CCC(C)C)n(Cc2ccccc2)c1=O`, the inhibition is 6.76%.

Turning to `CCOC(=O)/C=C1\SCC(=O)N1CC(=O)NC(c1ccccc1)c1ccccc1`, the inhibition was 5.26%. Next, `CN(CC(=O)Nc1cccc(F)c1)C(=O)CSc1ccccc1`: 1.63%.

For `COc1ccccc1N1CCN(/N=C/c2cccc(OC)c2O)CC1`, the inhibition is -28.4%. Consider `COc1ccccc1N1CCN(/N=C\c2ccccc2)CC1`, for which the inhibition is -17.8%.

`COc1ccccc1N1CCN(/N=C/c2cccc(O)c2)CC1`: the inhibition is 10.5%. The figure for `COc1ccccc1N1CCN(/N=C/c2cc(OC)c(OC)c(OC)c2)CC1` is -2.37%; for `CC1CCCCC1NC(=O)CSc1nnc(CC(=O)Nc2ccccc2F)n1C` (stereo not drawn) it is 5.96%; for `O=C(C[C@@H]1C/C=C/CC[C@@H](Cc2ccc(F)cc2)C(=O)OCCNC1=O)N[C@H](CO)Cc1ccccc1` it is 3.03%.

Regarding `COCC1CCN(Cc2cn(C)nc2-c2cccc(Cl)c2)C1` (stereo not drawn), the inhibition was 1.3%. Next, `O=C(CCc1nnc2ccc(NCc3ccc(F)cc3)nn12)NC1CCCC1`: 12.4%; `c1ccc(CNCc2ccc3c(c2)OCO3)nc1`: 4.13%. Next, `CC(C)C(=O)N(Cc1ccc2c(c1)OCO2)Cc1ccccn1`: 7.22%; `O=C(CN1CCCc2ccccc21)Nc1cccc(S(=O)(=O)N2CCCC2)c1`: 9.73%. Take `CNCc1c(C)nn(-c2ccccc2)c1C`: the inhibition is 8.94%. Next, `CCn1ccnc1CN(C)Cc1nc(-c2ccccc2)no1`: -3.37%. `C/C(=N\NC(=O)CSCc1ccccc1Cl)c1cccc(NC(=O)c2ccccc2)c1`: the inhibition is 4.95%. Next, `CC(=O)Nc1ccc(NC(=O)CSCc2ccccc2Cl)cc1`: 10.3%; `Cc1ccccc1Nc1nc(N)nc(COC(=O)c2ccc3c(c2)OCCO3)n1`: 12.6%.

With `O=C(Nc1ccccc1C(=O)Nc1ccc(F)cc1)c1ccco1`, the inhibition was 6.4%. Next, `CCOc1ccc(S(=O)(=O)N2CCN(C(=O)c3ccc(C)c(S(=O)(=O)N4CCOCC4)c3)CC2)cc1`: 5.86%; `COc1ccc(CN2CCN(C(=O)CC(C)C)CC2)cc1`: 26.1%; `COc1ccc(CN2CCN(C(=O)CC(C)C)CC2)cc1Br`: 26.2%. The figure for `COc1ccc(C(=O)N2CCN(C(=O)CC(C)C)CC2)cc1OC` is -1.21%; for `COc1ccc(C(=O)N2CCN(Cc3cc(OC)c(O)c(OC)c3)CC2)cc1OC` it is 18.5%; for `COc1cc(OC)c(OC)cc1CN1CCN(C(=O)CC(C)C)CC1` it is 12.8%. On to `CCOc1cc(CN2CCCCCC2)ccc1OC`, for which the inhibition is 25.5%. The figure for `C=CCN1C(=O)c2ccc(C(=O)N(C)CC(=O)Nc3ccccc3Cl)cc2C1=O` is -7.53%. For `CCOC(=O)c1ccc(NC(=O)c2nc[nH]c2C(=O)NCCCNC(=O)c2[nH]cnc2C(=O)Nc2ccc(C(=O)OCC)cc2)cc1`, the inhibition was -0.79%.

Turning to `COc1ccc(N=Cc2c(O)c3ccccc3oc2=O)cc1`, the inhibition is 10.7%. `COC(=O)c1ccccc1NC(=S)NC(=O)COc1ccccc1Cl`: the inhibition is 2.61%.

In the case of `CCOc1ccc(-n2c(-c3ccco3)n[nH]c2=S)cc1`, the inhibition is 15.8%. Next, `O=C(COC(=O)c1cccs1)NCCc1ccc(F)cc1`: 4.76%; `CC1CC(C)(C)N(C(=O)CN2C(=O)CCC2=O)c2ccccc21` (stereo not drawn): -0.11%. The figure for `CC1CC(C)(C)N(C(=O)CN2C(=O)c3ccccc3C2=O)c2ccccc21` (stereo not drawn) is 2.35%; for `Cc1ccc2c(c1)C(C)CC(C)(C)N2C(=O)NC1CCCCC1` (stereo not drawn) it is 3.06%; for `CN1CCN(CC(=O)N2c3ccccc3C(C)(c3ccccc3)CC2(C)C)CC1` (stereo not drawn) it is 10.3%.
